This note sets out measurements from PubChem BioAssay AID602292 (National Center for Advancing Translational Sciences (NCATS), 2012).

SMILES strings stand for the structures. The campaign covered roughly 1,300 compounds. About 380 (29%) were called active. Another 37% or so got no clear call; they are omitted. Calls come from the whole dose curve; as a rule, active = well fitted inhibition curve with a large enough effect; inconclusive = small, poorly fitted or top-dose-only effect; inactive = flat fitted curve, though single readings scatter. The list shows a part of the results. Entries that show only a call come without a potency.
Potency is the fitted concentration of half-maximal effect.

In this test the target is Thyrotropin receptor (Homo sapiens) (UniProt P16473). Put plainly: qHTS for antagonists of the Thyroid Stimulation Hormone Receptor: Hit Validation in Primary Screen. Note: nearly all actives have a fitted effect of over 80% in size. To be noted: TSHR-expressing cells, cAMP antagonist mode; series mostly up to 58 µM. An excerpt: The thyroid-stimulating hormone receptor (TSHR) is a member of the 7 trans-membrane-spanning receptor (7TMR) family of cell surface receptors. TSHR-mediated hyperthyroidism is important in thyroid pathology. The development of small molecule antagonists of TSHR may lead to therapeutic approaches for TSHR-mediated hyperthyroidism caused by constitutively activating mutations or stimulating auto-antibodies associated with Graves' disease. Graves' disease is the leading cause of hyperthyroidism and is caused by autoantibodies that stimulate TSHR (TsAbs) causing thyroid growth and unregulated overproduction of thyroid hormones and existing treatments have liabilities (agranulocytosis). In addition, TSHRs are known to be expressed in multiple extrathyroidal tissues including bone, brain, kidney, testis, fat and cells of the immune system but the role of the TSHR in these tissues is not clear. Therefore, TSHR antagonists/inverse agonists could be used as probes of extrathyroidal TSHR function. Finally, TSHR inverse agonists, which are a subclass of antagonists that inhibit agonist-independent (or basal or constitutive) TSHR signaling, could be used to inhibit TSH-independent signaling in patients with recurrent or metastatic thyroid cancer who are receiving thyroid hormone to suppress TSH.
Thyrotropin receptor (Homo sapiens), sequence (P16473 whole entry, looked up): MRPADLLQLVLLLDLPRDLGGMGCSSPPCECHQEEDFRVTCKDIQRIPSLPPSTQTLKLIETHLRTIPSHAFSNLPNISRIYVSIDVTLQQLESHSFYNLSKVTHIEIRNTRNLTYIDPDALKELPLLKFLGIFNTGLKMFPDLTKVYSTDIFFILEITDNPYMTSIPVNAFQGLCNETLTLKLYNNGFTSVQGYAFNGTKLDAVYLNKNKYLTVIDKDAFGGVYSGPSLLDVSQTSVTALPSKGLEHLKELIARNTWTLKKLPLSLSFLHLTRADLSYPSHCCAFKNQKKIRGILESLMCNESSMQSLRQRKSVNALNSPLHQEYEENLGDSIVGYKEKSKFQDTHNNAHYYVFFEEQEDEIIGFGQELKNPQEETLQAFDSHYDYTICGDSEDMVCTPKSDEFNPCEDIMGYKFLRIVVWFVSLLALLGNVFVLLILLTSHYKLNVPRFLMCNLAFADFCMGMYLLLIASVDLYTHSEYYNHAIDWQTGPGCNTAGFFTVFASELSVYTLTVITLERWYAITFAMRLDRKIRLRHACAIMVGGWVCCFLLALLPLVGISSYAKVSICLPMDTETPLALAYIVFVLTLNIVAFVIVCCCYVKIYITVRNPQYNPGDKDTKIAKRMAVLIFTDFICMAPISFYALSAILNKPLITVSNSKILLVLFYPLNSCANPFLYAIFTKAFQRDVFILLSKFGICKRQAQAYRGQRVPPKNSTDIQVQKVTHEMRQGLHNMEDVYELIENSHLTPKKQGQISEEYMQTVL
In collaboration between scientist from the NCGC and the NIDDK, a miniaturized HTRF high-throughput screen was developed. It's a cell based assay, where an anti cAMP antibody contains a fluorescent cryptate tag (excitation 337 nm; emission 620 nm) and the acceptor is cAMP-d2 (excitation 620 nm; emission 665 nm). When antibody and cAMP-d2 interact and are excited by a 337 nm light, a FRET occurs resulting in emission at 665 nm. The assay is competition between cAMP-d2 and cAMP (from the cell lysate). The homogeneous protocol allows for one step dispense after stimulation that is automation friendly. This is a hit validation assay using the primary screen format.
NIH Chemical Genomics Center [NCGC]
NIH Molecular Libraries Probe Centers Network [MLPCN]
Assay Provider: Marvin Gershengorn, NIDDK
1. 3ul of 200 TSHR freshly harvested cells/well are dispensed into a 1536 TC-treated white solid bottom plate.
2. Through pintool addition, 23nl of compounds and control in 100% DMSO are added to the plate.
3. Then 1ul of EC80 TSH (4nM final) is added to the plate.
4. Assay is incubated at 37 deg C for 2 hours.
5. 2ul of cAMP antibody diluted 1:20 in lysis buffer is added.
6. Immediately following, 2ul of d2 diluted 1:20 in HBSS is added seperately.
7. The assay is incubated for 30 minutes at ambient room temperature.
8. The result is obtained by using a ViewLux read-out with HTRF settings.
(In general: Quantitative high-throughput screening tests each substance at several concentrations.)
As for `CN(C)S(=O)(=O)c1ccc(C(=O)Nc2nc(-c3cccs3)cs2)cc1`, the Potency is 19 µM (active).
With `CC(=O)N1c2ccc(S(=O)(=O)N3CCC(C(=O)NC4CCCCC4C)CC3)cc2CC1C` (stereo not drawn), the Potency entry is “inactive”.
With `Cc1cccc(C)c1NC(=O)N1CCC(C(=O)c2ccc(F)cc2)CC1`, the Potency entry is “inactive”.
To `Cc1noc(C)c1COc1ccccc1C(=O)N(C)Cc1ccc(C(C)(C)C)cc1` belongs 30.1 µM (active).
To `Nc1c(C(=O)NCc2ccc3c(c2)OCO3)nnn1CC(=O)Nc1ccc(Br)cc1` belongs “inactive”.
`CCN(C(=O)c1cc2c(=O)n3ccccc3nc2n1C)C1CCCCC1`: the Potency entry is “inactive”.
For the compound `NS(=O)(=O)c1ccc(CNC(=O)CCS(=O)(=O)Cc2ccccc2)cc1`, the Potency result is “inactive”.
For `Cc1ccc(-c2nnc(SCC(=O)NC3CCCC3)n2C)cc1`, the Potency result is “inactive”.
As for `Clc1ccc2c(c1)-c1nnc(Br)n1-c1ccccc1S2`, the Potency was 26.9 µM (active).
`CN(C)c1ccc(N/C=C/C(=O)C(F)(F)F)cc1`: the Potency result was “inactive”.
In the case of `CC1=N/C(=C\c2ccc([N+](=O)[O-])cc2)C(=O)N1c1ccc(Cl)cc1`, the Potency entry was “inactive”.
As to `O=C(COC(=O)C12CC3CC(CC(Br)(C3)C1)C2)Nc1cccc(S(=O)(=O)N2CCOCC2)c1`, the Potency is 23.9 µM (active).
For `CCCC(=O)Nc1nnc(CCc2ccccc2)s1`, the Potency entry was “inactive”.
As to `Cc1cc(C)cc(C(=O)NC(CC(N)=O)c2ccc(NCCN3CCCC3)c([N+](=O)[O-])c2)c1` (stereo not drawn), the Potency entry was “inactive”.
`O=C(c1ccc(Cl)c(S(=O)(=O)N2CCCCC2)c1)N1CCCC1`: the Potency entry was “inactive”.
Regarding `C=CCC1(CC=C)CCCN1C(=O)c1cc(COc2ccc(C)nc2)on1`, the Potency is 15.1 µM (active).
Turning to `Cc1cccc(CC(=O)NCC(=O)NCc2cc(=O)n(C)c(=O)n2C)c1`, the Potency result was “inactive”.
As for `COc1ccc(N2C(=O)NC(NS(=O)(=O)c3ccc(Cl)cc3)(C(F)(F)F)C2=O)cc1` (stereo not drawn), the Potency entry is “inactive”.
As for `O=C(COc1ccc(Cl)cc1Cl)Nc1ccc(C(=O)Nc2ccccc2C(=O)O)cc1`, the figure is 23.9 µM (active); as for `O=C1CSc2nc3ccccc3n21`, “inactive”; as for `COc1ccc(CCNC2=C(Cl)C(=O)N(CCc3ccccc3)C2=O)cc1OC`, 26.9 µM (active).
As to `CCSC1=NSC2=NC(=O)/C(=C\c3coc4ccccc4c3=O)C(=N)N12`, the Potency is 1.69 µM (active).
For `O=C(Nc1ccncc1)C1CCN(S(=O)(=O)c2cccc(C(F)(F)F)c2)CC1`, the Potency entry was “inactive”.
To `CCN(CC)c1ccc(C(=O)OCC(=O)N2CCCC2)cc1` belongs “inactive”; to `Cc1ccc(Cl)cc1NC(=O)c1cc2ccccc2cc1O`, 3.79 µM (active).
Consider `COc1ccc(NS(=O)(=O)c2cn(C)cn2)cc1Cl`, for which the Potency result was “inactive”.
In the case of `O=C(Nc1cccc(Cl)c1)Nc1ccc(Br)cc1F`, the Potency is 21.3 µM (active).
For the compound `COc1cc([N+](=O)[O-])cc(/C=C2/SC(=S)N(Cc3ccccc3)C2=O)c1O`, the Potency was 10.7 µM (active).
With `COCCNC(=O)CN1C(=O)c2cccc3cccc1c23`, the Potency result is “inactive”.
In the case of `COc1ccc(C(=O)NC2CCCc3c2cnn3-c2cccc(C)c2C)c(OC)n1` (stereo not drawn), the Potency is 21.3 µM (active).
On to `CC(C)C(c1nnnn1Cc1ccco1)N1CCN(c2nc3ccccc3s2)CC1` (stereo not drawn), for which the Potency is 30.1 µM (active).
On to `O=C(Nc1cc(S(=O)(=O)N2CCCCC2)ccc1Cl)c1ccccc1NS(=O)(=O)c1ccc(F)cc1`, for which the Potency was 7.57 µM (active).
In the case of `O=C(Nc1ccc(S(=O)(=O)N2CCCCC2)cc1)c1ccc(CN2CCOCC2)cc1`, the Potency is 23.9 µM (active).
Take `CC(NC(=O)/C(C#N)=C/c1ccc([N+](=O)[O-])o1)c1ccccc1` (stereo not drawn): the Potency is 30.1 µM (active).
Regarding `CC(C)Cc1nc2oc3c(Cl)ncnc3c2c2c1CCC2`, the Potency is 23.9 µM (active).
Consider `Cc1cccc(-c2noc(CN(C)C(=O)c3ccco3)n2)c1`, for which the Potency result was “inactive”.
As for `COC(=O)CSc1nc(NCc2ccccc2)nc(N(C)C)n1`, the entry is “inactive”; as for `CC(=O)N/N=C\c1ccccc1OC/C=C/c1ccccc1`, “inactive”.
As to `COc1cccc(NC(=S)N2CCCN(Cc3ccc(F)cc3)C2)c1`, the Potency result is “inactive”.
In the case of `CCOc1ccc(CCNC(=O)c2ccc3c(=O)[nH]c4c(C(=O)NC(C)C)sc(=S)n4c3c2)cc1`, the Potency was 6.01 µM (active).
Turning to `O=C(/C=C/c1ccc(OCCCF)cc1)Nc1ccnc(-c2ccncc2)n1`, the Potency entry was “inactive”.
`CCc1nnc(NS(=O)(=O)c2ccc(NC(=O)COc3ccc4ccccc4c3)cc2)s1`: the Potency result was “inactive”.
As to `Cc1cccc(OC2CCN(Cc3nc(CC4CC4)no3)CC2)c1`, the Potency entry was “inactive”.
As for `COc1ccc(-c2cc3c(=O)n(CC(=O)NCc4cccnc4)nc(C)n3n2)cc1`, the Potency entry was “inactive”.
As for `CC(=O)N/C(=C\c1ccc(Cl)cc1)C(=O)O`, the entry is “inactive”; as for `CC(=O)c1c(O)cc(O)c(C(C)=O)c1O`, 30.1 µM (active); as for `CN(CC(=O)Nc1ccccc1C(F)(F)F)Cc1c(O)ccc2ccccc12`, “inactive”.
On to `CC1=C(C(=O)OC(C)(C)C)C(c2ccc3ccccc3c2)NC(=O)N1C` (stereo not drawn), for which the Potency result was “inactive”.
